Results filed as inconclusive are left out. Entries that show only a call come without a potency. Active and inactive are the calls of the source. The call rests on the fitted dose curve; in most records, active means well fitted inhibition curve with a large enough effect; inconclusive means small, poorly fitted or top-dose-only effect; inactive means no such curve, though single readings can be large or run the other way.

Data on 15 compounds can be found in PubChem BioAssay (NCATS).

This assay deals with Retinaldehyde dehydrogenase 3 (Homo sapiens) (UniProt P47895). The assay can be described thus: qHTS for Inhibitors of the Aldehyde Dehydrogenase Family (ALDH1A3) Primary screen (AID 2061315). The note with it: ALDH inhibition qHTS; series mostly up to 56 µM. Background: Quantitative high-throughput screening tests each substance at several concentrations.
On to `c1ccc(CNCc2nnc(-c3cc4ccccc4[nH]3)s2)cc1`, for which the Potency result was “inactive”.

Turning to `CS(=O)(=O)c1ccc(-c2csc(N3CCC(C(N)=O)CC3)n2)cc1`, the Potency entry is “inactive”.

As for `Brc1cnc2nc(SCc3ccccn3)[nH]c2c1`, the Potency entry was “inactive”.

For `O=C(Nc1nnc(-c2ccco2)o1)c1ccncc1`, the Potency result is “inactive”.

In the case of `O=S(=O)(c1c(F)cccc1F)C1CCN(S(=O)(=O)c2ccc3c(c2)OCCO3)CC1`, the Potency result was “inactive”.

Take `CCOc1ccc(CCN(C)C(=O)c2cc3sccc3n2Cc2ccccc2)cc1OCC`: the Potency result is “inactive”.

On to `O=C(Nc1ccc2sccc2c1)Nc1nnc(-c2cccnc2)s1`, for which the Potency result is “inactive”.

Take `Cc1ccccc1NS(=O)(=O)c1ccc2c(c1)CCC(=O)N2`: the Potency result was “inactive”.

In the case of `CCN(CC)CCCC(C)n1c(-c2ccccc2)nc2c(NCc3ccccc3)nc(C)nc21` (stereo not given), the Potency result is “inactive”.

With `COc1ccc(C(=O)O)cc1COc1ccc(NC(C)=O)cc1`, the Potency result is “inactive”.

For the compound `COc1ccc(C2c3c(ncn(Cc4ccccc4)c3=N)Oc3ccc4ccccc4c32)cc1OC` (stereo not given), the Potency result was “inactive”.

With `Fc1cc(Nc2nc(-c3ccncc3)nc3ccccc23)ccc1OCC(F)(F)F`, the Potency result was “inactive”.

As for `CO[C@H]1C[C@@H]2CC[C@@H](C)[C@@](O)(O2)C(=O)C(=O)N2CCCC[C@H]2C(=O)O[C@H]([C@H](C)C[C@@H]2CC[C@@H](OC(=O)C(C)(CO)CO)[C@H](OC)C2)CC(=O)[C@H](C)/C=C(\C)[C@@H](O)[C@@H](OC)C(=O)[C@H](C)C[C@H](C)/C=C/C=C/C=C/1C`, the Potency entry was “inactive”.

With `Cc1ccc(S(=O)(=O)Nc2ccccc2N2CCCCC2)s1`, the Potency result was “inactive”.

`O=[S+]([O-])(c1c(F)cccc1F)N1CCN([S+](=O)([O-])c2csc3ccccc23)CC1`: the Potency entry is “inactive”.
